# Measurements from ChEMBL document CHEMBL3988442, “University of Dundee, Small-Polar-MMV Screening Library” (2021).
# For some of these results: Measured potencies and affinities stand elsewhere.
# Assays:
# [1] = target: Protein translocase subunit SecA (Escherichia coli (strain K12)) (UniProt P10408); test: Assay to Identify E. coli SecA ATPase Inhibitors; type: functional; set-up: scale not given: direction of the effect not stated beside the values; conditions: 30 µM
# [2] = target: T1, Ubiquitin-activating enzyme e1, putative (Leishmania donovani (strain BPK282A1)) (UniProt E9BSI1); test: Leishmania donovani Ubiquitin Activating Enzyme (LdE1); type: functional; set-up: scale not given: direction of the effect not stated beside the values; conditions: 30 µM
# T1 sequence (whole entry): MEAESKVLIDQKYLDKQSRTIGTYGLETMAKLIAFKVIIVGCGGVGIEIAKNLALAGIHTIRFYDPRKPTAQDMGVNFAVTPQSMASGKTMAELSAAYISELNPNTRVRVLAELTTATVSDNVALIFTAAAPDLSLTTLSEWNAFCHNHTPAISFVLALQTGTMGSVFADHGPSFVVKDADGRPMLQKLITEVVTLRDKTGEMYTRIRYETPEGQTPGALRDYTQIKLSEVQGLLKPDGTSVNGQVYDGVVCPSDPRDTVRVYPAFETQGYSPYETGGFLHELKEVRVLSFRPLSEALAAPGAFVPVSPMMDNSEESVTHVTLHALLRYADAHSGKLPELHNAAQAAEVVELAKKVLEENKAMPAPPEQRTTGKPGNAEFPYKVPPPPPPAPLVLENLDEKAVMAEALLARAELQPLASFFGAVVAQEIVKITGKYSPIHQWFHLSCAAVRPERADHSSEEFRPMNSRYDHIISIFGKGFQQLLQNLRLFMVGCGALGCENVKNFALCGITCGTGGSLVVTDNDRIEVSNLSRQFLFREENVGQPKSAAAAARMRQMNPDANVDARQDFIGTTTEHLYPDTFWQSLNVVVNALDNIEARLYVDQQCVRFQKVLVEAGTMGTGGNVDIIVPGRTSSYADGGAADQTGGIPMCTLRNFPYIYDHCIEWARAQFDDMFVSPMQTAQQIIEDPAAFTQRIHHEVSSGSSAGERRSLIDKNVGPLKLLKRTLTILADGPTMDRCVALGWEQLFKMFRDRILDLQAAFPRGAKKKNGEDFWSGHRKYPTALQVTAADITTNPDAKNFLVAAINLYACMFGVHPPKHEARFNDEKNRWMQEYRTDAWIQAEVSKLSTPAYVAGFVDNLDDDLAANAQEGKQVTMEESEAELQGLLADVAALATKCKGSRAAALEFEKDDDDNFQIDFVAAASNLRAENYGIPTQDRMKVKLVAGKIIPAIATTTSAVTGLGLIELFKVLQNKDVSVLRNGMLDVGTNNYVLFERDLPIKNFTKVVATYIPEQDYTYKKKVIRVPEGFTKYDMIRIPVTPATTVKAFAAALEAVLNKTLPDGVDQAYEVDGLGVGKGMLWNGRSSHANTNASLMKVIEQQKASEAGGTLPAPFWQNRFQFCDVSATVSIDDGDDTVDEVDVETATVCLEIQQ
# [3] = target: T2, Aspartate--tRNA(Asp/Asn) ligase (Mycobacterium tuberculosis (strain ATCC 25618 / H37Rv)) (UniProt P9WFW3); test: Assay for Asp RNA synthetase-1 from Mycobacterium tuberculosis; type: functional; set-up: scale not given: direction of the effect not stated beside the values; conditions: 30 µM; further: in the data most compounds retested in dose-response had high values
# T2 sequence (whole entry): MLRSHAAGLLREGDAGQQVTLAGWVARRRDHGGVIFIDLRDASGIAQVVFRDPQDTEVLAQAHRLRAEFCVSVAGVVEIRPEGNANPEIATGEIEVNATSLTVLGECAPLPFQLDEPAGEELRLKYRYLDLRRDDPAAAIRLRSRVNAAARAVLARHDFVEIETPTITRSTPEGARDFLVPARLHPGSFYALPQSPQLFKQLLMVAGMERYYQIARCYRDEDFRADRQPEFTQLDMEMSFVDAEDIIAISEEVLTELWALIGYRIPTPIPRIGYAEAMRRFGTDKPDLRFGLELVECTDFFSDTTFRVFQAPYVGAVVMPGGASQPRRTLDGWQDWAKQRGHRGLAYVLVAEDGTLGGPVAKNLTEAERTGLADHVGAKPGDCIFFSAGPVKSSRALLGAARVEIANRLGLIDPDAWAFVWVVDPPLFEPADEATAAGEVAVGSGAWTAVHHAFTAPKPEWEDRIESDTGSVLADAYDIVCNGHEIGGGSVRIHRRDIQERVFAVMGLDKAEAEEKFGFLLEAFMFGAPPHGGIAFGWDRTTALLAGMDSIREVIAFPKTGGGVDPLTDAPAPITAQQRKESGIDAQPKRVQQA
# [4] = target: AMP-activated protein kinase, AMPK (Homo sapiens) (UniProt P54646+O43741+P54619+Q9UGJ0+Q9Y478+Q13131+Q9UGI9); test: AMP-dependent Kinase enzyme assay. An in vitro enzyme assay that detects ADP turnover that is directly proportional to AMPK activity. This uses naive AMPK that is activated during the assay with MK-8722; type: functional; set-up: scale not given: direction of the effect not stated beside the values; conditions: 30 µM
# [5] = target: Sialic acid-binding Ig-like lectin 9 (Homo sapiens) (UniProt Q9Y336); test: Hs-Siglec9 ALPHAscreen SOP 20170721; set-up: scale not given: direction of the effect not stated beside the values; conditions: 10 µM
# Sialic acid-binding Ig-like lectin 9 (Homo sapiens), sequence (Q9Y336 whole entry): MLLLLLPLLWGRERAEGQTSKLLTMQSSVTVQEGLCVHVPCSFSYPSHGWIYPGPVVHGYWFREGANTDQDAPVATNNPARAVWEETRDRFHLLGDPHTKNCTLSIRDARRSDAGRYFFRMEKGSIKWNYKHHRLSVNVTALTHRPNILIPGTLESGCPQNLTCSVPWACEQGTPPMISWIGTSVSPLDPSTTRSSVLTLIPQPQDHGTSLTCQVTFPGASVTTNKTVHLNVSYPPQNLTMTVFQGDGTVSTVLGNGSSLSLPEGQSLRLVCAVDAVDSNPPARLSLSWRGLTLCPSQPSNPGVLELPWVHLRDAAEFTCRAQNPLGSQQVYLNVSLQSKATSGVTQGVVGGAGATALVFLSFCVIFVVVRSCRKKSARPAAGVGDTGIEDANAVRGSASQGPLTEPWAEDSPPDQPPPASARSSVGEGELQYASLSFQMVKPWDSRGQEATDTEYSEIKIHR
# [6] = system: Trypanosoma cruzi; test: Trypanosoma cruzi phosphomannomutase and mannose-1-phosphate guanylyltransferase assay; type: functional; set-up: scale not given: direction of the effect not stated beside the values; conditions: 10 µM
# [7] = target: T3, Arginase-2, mitochondrial (Homo sapiens) (UniProt P78540); test: in vitro enzyme assay to detect the production of urea directly proportional to the activity of Arginase II; type: functional; set-up: scale not given: in the data most compounds retested in dose-response had high values
# T3 sequence (whole entry): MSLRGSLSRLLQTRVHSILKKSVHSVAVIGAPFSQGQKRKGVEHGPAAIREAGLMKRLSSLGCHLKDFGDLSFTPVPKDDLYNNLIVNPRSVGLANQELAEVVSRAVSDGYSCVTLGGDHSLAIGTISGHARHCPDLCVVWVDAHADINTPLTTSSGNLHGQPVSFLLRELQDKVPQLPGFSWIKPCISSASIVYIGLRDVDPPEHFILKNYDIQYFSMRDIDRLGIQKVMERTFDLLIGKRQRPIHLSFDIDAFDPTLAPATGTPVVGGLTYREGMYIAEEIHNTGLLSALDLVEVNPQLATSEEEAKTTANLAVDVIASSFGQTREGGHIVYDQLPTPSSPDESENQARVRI
# [8] = target: T4, Proteasome subunit beta (Trypanosoma cruzi) (UniProt O96673); test: Trypanosoma cruzi proteasome chymotrypsin-like activity (TcProtChymo) assay.; type: functional; set-up: scale not given: in the data most compounds retested in dose-response had high values; conditions: 9.37 µM
# T4 sequence (whole entry): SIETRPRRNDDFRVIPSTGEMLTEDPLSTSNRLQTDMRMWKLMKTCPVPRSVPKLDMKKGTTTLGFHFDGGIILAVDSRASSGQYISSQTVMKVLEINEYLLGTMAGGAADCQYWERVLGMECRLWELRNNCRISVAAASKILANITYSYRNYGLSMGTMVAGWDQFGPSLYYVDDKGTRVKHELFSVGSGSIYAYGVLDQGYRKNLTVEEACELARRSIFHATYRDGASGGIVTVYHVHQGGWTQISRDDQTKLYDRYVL
# [9] = organism: Homo sapiens; test: To identify inhibition of the IFN signalling (Jak-Stat) pathway via expression of an eGFP reporter gene under the control of an IFN-stimulated response element (ISRE) containing MxA promoter.; type: functional; set-up: scale not given: direction of the effect not stated beside the values; conditions: 30 µM
# [10] = target: Shiga toxin 2 (Escherichia coli O157:H7) (UniProt P09385+P09386); test: E. coli 0.157:H7 Shiga Toxin SOP - stx2 screening assay; type: functional; set-up: scale not given: direction of the effect not stated beside the values; conditions: 30 µM
# [11] = target: T5, Tyrosyl-tRNA synthetase, putative (Trypanosoma cruzi (strain CL Brener)) (UniProt Q4DSP6); test: Trypanosoma cruzi tyrosyl tRNA synthetase (TcYRS) _High Tyrosine SOP; type: functional; set-up: scale not given: in the data most compounds retested in dose-response had high values; conditions: 30 µM
# T5 sequence (whole entry): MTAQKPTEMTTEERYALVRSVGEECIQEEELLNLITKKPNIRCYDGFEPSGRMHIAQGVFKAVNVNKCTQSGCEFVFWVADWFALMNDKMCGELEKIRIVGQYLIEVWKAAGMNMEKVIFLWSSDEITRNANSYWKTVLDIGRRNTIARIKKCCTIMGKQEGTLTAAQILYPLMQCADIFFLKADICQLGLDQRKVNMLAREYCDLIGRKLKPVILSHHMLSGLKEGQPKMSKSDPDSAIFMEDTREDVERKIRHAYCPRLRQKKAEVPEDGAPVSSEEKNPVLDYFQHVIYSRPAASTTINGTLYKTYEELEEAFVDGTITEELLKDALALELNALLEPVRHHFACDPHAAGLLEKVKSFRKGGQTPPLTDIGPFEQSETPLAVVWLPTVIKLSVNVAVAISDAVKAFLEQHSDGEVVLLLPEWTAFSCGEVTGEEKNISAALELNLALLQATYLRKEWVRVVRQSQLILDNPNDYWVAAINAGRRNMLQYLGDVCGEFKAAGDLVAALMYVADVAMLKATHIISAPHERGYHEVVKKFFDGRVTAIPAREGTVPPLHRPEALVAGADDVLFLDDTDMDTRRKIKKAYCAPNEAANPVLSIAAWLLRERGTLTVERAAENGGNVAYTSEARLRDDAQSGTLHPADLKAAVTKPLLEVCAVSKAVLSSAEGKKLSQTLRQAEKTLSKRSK
# [12] = target: T5, Tyrosyl-tRNA synthetase, putative (Trypanosoma cruzi (strain CL Brener)); test: Trypanosoma cruzi tyrosyl tRNA synthetase (TcYRS) SOP; type: functional; set-up: scale not given: direction of the effect not stated beside the values; conditions: 30 µM
# [13] = target: Chromo domain-containing protein 1 (Saccharomyces cerevisiae (strain ATCC 204508 / S288c) (Baker's yeast)) (UniProt P32657); test: ScCHD-1 Enzyme Inhibition Assay; type: functional; set-up: scale not given: in the data most compounds retested in dose-response had high values; conditions: 30 µM
# Chromo domain-containing protein 1 (Saccharomyces cerevisiae (strain ATCC 204508 / S288c) (Baker's yeast)), sequence (P32657 whole entry, the tested form may be a part): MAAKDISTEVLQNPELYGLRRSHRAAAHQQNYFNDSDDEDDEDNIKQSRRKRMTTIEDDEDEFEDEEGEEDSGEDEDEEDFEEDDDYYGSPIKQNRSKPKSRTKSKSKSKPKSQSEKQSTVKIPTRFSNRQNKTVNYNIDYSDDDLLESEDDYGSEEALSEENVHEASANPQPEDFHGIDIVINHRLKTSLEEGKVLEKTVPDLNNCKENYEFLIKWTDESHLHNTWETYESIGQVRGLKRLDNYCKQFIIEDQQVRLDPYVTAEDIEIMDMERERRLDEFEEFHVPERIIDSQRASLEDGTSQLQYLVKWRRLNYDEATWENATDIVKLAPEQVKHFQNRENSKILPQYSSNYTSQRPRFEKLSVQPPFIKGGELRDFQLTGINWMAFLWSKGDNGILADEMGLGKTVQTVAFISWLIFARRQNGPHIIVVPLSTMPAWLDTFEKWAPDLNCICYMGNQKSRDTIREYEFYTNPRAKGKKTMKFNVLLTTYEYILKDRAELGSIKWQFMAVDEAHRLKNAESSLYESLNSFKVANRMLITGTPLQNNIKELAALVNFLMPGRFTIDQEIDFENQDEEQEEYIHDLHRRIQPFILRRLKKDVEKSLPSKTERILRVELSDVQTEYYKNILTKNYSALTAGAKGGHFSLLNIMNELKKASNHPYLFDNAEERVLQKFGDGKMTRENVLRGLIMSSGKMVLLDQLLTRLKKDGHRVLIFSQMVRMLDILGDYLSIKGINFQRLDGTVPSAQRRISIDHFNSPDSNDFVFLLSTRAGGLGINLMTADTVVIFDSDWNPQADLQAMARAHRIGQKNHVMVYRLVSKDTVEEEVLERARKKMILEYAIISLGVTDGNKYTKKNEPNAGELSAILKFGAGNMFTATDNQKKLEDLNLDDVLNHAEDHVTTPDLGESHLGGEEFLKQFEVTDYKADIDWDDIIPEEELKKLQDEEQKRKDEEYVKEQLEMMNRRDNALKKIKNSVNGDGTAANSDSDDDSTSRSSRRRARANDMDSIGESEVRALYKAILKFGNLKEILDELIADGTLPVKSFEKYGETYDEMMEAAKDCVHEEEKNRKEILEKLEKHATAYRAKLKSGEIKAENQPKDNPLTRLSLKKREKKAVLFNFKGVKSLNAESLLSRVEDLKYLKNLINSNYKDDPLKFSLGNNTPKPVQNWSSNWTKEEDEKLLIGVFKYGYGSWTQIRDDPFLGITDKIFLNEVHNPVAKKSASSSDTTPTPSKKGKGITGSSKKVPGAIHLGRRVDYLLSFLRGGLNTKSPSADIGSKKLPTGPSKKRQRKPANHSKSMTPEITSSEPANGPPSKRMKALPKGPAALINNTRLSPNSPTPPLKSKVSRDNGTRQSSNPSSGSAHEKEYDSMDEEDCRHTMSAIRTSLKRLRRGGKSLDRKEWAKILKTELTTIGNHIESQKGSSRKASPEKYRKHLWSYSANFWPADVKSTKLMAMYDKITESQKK
# [14] = target: T6, Methionyl-tRNA synthetase, putative (Leishmania donovani (strain BPK282A1)) (UniProt E9BF75); test: Leishmania donovani Methionine tRNA synthetase (LdMetRS):v7. Dose response assay; type: functional; set-up: conc 80 nM, time 150 minutes
# T6 sequence (whole entry): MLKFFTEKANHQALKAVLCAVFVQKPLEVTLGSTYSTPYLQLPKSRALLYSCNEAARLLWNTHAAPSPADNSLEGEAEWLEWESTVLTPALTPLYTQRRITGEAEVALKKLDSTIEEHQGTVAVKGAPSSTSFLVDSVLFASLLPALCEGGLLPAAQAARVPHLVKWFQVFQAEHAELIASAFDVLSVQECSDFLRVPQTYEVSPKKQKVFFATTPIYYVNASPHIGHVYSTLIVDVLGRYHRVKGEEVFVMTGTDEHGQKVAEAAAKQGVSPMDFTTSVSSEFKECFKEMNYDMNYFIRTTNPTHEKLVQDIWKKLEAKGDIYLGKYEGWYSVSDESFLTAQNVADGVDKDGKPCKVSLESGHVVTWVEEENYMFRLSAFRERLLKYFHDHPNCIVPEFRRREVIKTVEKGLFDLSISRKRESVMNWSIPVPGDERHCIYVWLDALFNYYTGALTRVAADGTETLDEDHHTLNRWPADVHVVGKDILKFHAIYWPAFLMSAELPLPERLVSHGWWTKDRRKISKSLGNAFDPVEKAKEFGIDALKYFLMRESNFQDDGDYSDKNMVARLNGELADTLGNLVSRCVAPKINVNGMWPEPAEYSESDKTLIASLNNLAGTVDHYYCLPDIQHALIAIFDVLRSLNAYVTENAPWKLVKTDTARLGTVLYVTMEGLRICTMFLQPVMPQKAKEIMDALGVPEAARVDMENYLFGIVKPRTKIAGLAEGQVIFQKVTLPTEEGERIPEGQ
# Protein translocase subunit SecA (Escherichia coli (strain K12)), sequence (P10408 whole entry): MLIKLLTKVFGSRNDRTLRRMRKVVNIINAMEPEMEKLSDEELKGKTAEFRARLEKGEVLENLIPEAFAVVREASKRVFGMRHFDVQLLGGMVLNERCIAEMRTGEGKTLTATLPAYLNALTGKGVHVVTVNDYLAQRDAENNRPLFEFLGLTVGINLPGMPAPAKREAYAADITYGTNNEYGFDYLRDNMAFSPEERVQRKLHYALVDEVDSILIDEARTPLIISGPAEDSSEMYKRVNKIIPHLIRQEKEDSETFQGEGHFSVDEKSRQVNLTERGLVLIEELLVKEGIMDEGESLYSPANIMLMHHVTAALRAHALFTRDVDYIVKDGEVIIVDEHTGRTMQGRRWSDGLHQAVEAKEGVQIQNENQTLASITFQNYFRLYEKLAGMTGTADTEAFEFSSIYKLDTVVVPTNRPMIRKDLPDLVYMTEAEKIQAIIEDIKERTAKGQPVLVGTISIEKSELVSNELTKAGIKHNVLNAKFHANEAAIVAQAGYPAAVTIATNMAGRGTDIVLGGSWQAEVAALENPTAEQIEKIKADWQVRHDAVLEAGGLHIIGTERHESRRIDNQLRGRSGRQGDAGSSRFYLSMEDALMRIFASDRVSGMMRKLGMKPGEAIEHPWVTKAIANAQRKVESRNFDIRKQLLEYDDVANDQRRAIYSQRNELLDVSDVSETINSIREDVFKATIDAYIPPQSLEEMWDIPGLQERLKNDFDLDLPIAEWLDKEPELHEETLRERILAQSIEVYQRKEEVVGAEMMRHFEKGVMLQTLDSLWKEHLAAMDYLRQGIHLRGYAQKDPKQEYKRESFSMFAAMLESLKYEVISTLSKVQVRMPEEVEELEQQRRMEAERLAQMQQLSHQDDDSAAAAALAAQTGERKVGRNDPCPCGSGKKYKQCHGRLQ
SMILES,Percent Effect [1],Percent Effect [2],Percent Effect [3],Percent Effect [4],Percent Effect [5],Percent Effect [6],Percent Effect ([7]; 33.3 µM),Percent Effect [8],Percent Effect [9],Percent Effect [10],Percent Effect [11],Percent Effect [12],Percent Effect [13],Percent Effect ([7]; 30 µM),PXC50 ([14]; MAX_EFFECT 19.58174905),PXC50 ([14]; MAX_EFFECT 31.74946004)
CCn1cc(CN2CCCN(C(=O)Cc3cccs3)CC2)cn1,-4.84%,22.8%,-2.8%,-10.6%,3.48%,6.52%,-0.76%,15.6%,-4.27%,-21.2%,10.3%,29.1%,-8.38%,–,–,–
CN(C)C(=O)CN1C[C@@H]2CC[C@H](C1)N(C(=O)Cc1ccccc1Cl)C2,-7.08%,-8.22%,1.5%,3.48%,-0.0171%,-5.16%,0.798%,9.16%,-4.89%,-30.4%,0%,-23.5%,-1.84%,–,–,–
O=C1CSC(c2ccsc2)c2c(n(C3CCOCC3)[nH]c2=O)N1 (stereo not given),-1.28%,14.7%,-2.38%,-5.51%,3.3%,-0.589%,94.2%,8.13%,6.12%,-12.8%,6.35%,12.8%,-11.9%,7.03%,–,–
NC1CC1c1ccc(Cl)cc1Cl (stereo not given),–,–,–,–,–,–,–,–,–,–,–,–,–,–,< 3,< 3
CC[C@H](N)Cn1nc(-c2cccs2)oc1=O,-1.83%,9.46%,7.37%,12%,-5.1%,-1.98%,-1.62%,16.7%,2.87%,5.59%,1.07%,3.9%,-13.2%,–,–,–
